Of roughly 8,800 targets only a part is listed; those with a hit were picked by preference. About 0.5% of all pairs of compound and target were hits. Unmarked numbers belong to inactive results.
Tests used:
Assay in all cases: log2 fold change, soluble protein after heating vs DMSO (PISA); higher = thermal stabilisation; K562 lysate, 10 uM; active = over 0.2 and 3.5 SD of the protein, either way, in both replicates (recomputed)
[1] = compound: C#Cc1cccc(Nc2ncnc3cc(OCCOC)c(OCCOC)cc23)c1 [erlotinib]
Method in brief: (§1)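 The values are log-two fold changes in thermal stability compared with solvent controls and come from duplicates. They were obtained by TMTpro 16plex LC-MS/MS, with channel sums equalised, on the supernatant after 21,000xg for 90 min. That supernatant came from crude K562 extract at 1 mg/mL protein treated with 10 μM compound for 30 min, heated for 3 min across 48°C-58°C, pooled and brought to 0.5% NP-40 at 4°C.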

[2] = compound: C/C(=N\NC(=O)C1=CC(=CC=C1)S(=O)(=O)N2CCOCC2)/C3=C(C=CC(=C3)Cl)O
Method in brief: as §1

[3] = compound: C1=CC(=CC=C1C2=NC3=C(N2)C=C(C=C3)C(=O)N)OC4=CC=C(C=C4)Cl
Method in brief: as §1

[4] = compound: C1=CC2=C(C=CC(=C2)/C=C\3/C(=O)NC(=NCC4=CC=CS4)S3)N=C1
Method in brief: as §1

[5] = compound: C1=CC2=NC=CN=C2C=C1/C=C/3\C(=O)NC(=O)S3
Method in brief: as §1

[6] = compound: C1=CC=C(C=C1)C2=NC(=C(N2)C3=CC=NC=C3)C4=CC(=C(C=C4)Cl)O
Method in brief: as §1

[7] = compound: C1=CC=C2C(=C1)C3=NNC4=CC=CC(=C43)C2=O
Method in brief: as §1

[8] = compound: C1CCN(C1)C(=O)NC2=CC=CC(=C2)NC3=NC=C(C(=N3)NCCC4=CN=CN4)Br
Method in brief: as §1

[9] = compound: C1CN(CCC1(CC2=CC=C(C=C2)Cl)N)C3=NC=NC4=C3C=CN4
Method in brief: as §1

[10] = compound: C1COCCN1CCN2C3=CC=CC=C3N=C2NC(=O)C4=CC(=CC=C4)[N+](=O)[O-] [IRAK-1-4 Inhibitor I]
Method in brief: as §1

Sequence of UniProt Q8TD19 (Q8TD19 whole entry, looked up): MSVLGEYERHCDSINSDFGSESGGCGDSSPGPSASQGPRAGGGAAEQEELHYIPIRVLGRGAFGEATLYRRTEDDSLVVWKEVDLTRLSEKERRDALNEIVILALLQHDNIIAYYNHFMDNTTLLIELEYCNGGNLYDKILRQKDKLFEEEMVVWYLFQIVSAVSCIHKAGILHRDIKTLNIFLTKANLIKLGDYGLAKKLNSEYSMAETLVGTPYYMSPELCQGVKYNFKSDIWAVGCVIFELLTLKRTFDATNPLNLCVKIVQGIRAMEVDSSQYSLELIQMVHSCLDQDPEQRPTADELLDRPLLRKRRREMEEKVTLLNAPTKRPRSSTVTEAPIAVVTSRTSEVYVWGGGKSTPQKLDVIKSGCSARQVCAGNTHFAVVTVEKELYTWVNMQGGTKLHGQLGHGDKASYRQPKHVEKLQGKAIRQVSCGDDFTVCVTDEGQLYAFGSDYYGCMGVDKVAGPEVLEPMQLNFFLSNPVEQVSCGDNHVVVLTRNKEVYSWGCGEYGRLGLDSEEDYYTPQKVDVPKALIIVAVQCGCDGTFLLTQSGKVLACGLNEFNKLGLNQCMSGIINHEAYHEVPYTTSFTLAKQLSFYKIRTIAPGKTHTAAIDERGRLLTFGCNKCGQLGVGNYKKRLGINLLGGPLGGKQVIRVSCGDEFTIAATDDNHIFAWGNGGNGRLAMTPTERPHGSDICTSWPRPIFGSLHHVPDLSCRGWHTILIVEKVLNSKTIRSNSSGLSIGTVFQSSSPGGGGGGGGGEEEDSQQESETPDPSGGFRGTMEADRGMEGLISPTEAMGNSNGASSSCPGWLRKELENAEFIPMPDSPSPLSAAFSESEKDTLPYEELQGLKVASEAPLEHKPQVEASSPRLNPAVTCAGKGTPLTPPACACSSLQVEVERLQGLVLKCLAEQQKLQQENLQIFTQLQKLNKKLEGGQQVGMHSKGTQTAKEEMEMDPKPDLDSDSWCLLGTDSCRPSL
Sequence of UniProt Q8IVI9 (Q8IVI9 whole entry, looked up): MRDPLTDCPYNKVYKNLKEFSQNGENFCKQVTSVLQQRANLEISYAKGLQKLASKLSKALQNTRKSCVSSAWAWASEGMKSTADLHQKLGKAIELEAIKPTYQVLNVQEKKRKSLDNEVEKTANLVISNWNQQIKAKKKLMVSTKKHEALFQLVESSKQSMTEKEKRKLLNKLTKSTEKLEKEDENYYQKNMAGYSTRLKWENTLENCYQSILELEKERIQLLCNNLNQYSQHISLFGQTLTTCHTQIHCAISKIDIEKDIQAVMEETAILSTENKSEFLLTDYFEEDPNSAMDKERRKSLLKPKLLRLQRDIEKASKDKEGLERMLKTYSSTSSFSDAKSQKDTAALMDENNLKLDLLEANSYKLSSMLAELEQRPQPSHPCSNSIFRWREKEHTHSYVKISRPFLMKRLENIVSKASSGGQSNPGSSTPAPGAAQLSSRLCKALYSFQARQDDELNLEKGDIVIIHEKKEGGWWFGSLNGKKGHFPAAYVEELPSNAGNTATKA
Sequence of UniProt Q9NTK5 (Q9NTK5 whole entry, looked up): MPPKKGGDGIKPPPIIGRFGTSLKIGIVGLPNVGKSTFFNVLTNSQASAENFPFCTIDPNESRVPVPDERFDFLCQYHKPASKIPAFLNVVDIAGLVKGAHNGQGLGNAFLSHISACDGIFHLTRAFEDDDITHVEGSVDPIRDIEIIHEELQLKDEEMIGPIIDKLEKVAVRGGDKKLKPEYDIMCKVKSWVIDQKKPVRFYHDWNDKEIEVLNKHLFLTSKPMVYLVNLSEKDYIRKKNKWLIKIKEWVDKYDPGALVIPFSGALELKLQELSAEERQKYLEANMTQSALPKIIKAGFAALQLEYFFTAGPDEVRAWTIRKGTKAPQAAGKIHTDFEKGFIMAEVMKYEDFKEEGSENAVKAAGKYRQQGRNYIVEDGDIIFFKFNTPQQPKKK
Sequence of UniProt Q9NZT2 (Q9NZT2 whole entry, looked up): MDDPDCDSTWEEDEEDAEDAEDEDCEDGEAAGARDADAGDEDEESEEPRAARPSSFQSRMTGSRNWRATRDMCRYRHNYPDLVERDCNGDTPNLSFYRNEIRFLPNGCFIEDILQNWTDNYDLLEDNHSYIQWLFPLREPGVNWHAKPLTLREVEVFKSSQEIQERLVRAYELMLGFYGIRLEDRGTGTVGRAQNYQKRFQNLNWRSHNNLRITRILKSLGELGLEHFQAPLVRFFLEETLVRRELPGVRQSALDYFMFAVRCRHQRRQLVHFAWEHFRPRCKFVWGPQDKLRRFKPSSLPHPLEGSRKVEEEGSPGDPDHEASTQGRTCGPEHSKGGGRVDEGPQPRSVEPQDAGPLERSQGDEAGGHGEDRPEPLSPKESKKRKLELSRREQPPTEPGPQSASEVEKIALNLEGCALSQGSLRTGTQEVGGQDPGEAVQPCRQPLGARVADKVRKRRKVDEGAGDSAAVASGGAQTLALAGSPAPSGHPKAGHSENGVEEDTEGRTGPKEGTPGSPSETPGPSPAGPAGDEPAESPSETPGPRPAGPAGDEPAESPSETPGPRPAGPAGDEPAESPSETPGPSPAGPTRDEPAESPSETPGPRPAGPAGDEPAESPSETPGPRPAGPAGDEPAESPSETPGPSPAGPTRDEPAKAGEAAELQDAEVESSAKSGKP
Sequence of UniProt P49116 (P49116 whole entry, looked up): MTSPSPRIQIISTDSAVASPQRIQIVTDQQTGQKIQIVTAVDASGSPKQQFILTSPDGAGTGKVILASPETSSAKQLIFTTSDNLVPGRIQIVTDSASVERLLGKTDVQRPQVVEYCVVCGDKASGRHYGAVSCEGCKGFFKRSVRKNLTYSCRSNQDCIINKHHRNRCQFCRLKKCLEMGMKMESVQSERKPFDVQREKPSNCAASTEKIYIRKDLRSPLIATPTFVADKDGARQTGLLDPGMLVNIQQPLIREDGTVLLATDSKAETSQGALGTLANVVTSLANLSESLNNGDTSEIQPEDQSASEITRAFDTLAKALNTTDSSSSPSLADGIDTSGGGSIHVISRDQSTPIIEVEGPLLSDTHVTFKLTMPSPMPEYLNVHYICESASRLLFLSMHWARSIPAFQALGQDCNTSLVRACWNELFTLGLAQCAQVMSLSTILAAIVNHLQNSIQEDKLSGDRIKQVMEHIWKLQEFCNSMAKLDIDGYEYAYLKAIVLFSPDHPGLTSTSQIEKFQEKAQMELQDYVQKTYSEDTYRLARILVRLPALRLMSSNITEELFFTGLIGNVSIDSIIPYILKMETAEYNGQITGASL
Sequence of UniProt P04181 (P04181 whole entry, looked up): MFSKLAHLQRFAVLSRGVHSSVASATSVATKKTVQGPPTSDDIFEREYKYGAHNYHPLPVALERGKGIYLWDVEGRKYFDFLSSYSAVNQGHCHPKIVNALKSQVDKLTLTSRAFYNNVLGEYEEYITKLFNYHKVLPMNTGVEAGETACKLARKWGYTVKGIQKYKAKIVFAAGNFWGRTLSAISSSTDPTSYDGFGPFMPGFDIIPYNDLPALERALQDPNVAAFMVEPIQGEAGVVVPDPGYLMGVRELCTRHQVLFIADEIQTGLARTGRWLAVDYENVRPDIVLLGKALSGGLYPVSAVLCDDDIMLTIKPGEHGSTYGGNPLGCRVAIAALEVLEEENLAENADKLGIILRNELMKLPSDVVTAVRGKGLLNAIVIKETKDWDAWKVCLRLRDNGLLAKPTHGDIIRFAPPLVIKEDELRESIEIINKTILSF
Sequence of UniProt O96013 (O96013 whole entry, looked up): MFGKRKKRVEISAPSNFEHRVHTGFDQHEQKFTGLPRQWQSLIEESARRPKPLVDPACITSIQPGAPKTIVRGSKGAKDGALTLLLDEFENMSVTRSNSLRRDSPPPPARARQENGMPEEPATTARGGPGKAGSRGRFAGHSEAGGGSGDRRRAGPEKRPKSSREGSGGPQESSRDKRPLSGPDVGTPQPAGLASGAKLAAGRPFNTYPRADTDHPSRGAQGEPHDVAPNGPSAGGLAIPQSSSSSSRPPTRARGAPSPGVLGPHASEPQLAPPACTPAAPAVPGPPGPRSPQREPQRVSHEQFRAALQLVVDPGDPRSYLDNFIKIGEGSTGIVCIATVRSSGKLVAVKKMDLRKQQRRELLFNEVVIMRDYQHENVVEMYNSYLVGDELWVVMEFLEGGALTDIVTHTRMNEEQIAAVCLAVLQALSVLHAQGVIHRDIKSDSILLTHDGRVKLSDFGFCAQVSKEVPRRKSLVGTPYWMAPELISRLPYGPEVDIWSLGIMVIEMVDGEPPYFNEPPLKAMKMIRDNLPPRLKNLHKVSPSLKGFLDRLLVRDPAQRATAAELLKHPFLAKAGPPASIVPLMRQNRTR
Sequence of UniProt Q9Y5N5 (Q9Y5N5 whole entry, looked up, one chain of several): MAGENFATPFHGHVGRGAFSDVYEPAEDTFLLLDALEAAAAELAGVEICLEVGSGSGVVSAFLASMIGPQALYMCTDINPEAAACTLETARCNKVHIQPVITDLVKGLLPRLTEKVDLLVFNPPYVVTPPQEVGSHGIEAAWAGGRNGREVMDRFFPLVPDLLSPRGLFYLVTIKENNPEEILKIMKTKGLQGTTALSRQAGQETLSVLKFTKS
Sequence of UniProt Q6N063 (Q6N063 whole entry, looked up): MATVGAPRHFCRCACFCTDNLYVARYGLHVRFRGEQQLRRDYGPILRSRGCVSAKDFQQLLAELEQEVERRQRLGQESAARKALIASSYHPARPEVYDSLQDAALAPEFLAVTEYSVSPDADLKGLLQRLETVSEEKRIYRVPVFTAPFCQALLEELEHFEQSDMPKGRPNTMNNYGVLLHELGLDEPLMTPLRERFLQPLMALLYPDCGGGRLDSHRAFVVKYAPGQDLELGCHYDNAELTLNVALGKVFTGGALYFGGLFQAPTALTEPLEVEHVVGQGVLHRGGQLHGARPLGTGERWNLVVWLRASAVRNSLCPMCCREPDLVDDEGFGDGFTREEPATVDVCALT
Sequence of UniProt Q9BPZ3 (Q9BPZ3 whole entry, looked up): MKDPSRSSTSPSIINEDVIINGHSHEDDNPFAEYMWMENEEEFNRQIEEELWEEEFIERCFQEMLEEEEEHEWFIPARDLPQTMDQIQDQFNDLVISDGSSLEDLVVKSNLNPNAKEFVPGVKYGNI
Sequence of UniProt O00483 (O00483 whole entry, looked up): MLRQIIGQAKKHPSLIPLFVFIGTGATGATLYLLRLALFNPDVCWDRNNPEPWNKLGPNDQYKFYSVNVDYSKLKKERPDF

Target	log2 fold change [1]	log2 fold change [2]	log2 fold change [3]	log2 fold change [4]	log2 fold change [5]	log2 fold change [6]	log2 fold change [7]	log2 fold change [8]	log2 fold change [9]	log2 fold change [10]
NCAPH2 (UniProt Q6IBW4)	-0.031	-0.085	0.011	-0.012	0.026	0	-0.005	-0.038	0.042	0.009
NEK9 (UniProt Q8TD19)	-0.008	0.038	-0.028	-0.022	-0.021	-0.013	0.154	0.083	-0.009	0.142
MTHFD1L (UniProt B7ZM99)	0.026	-0.001	0	-0.007	0.033	-0.006	-0.057	-0.004	0.002	-0.013
MRPL58 (UniProt Q14197)	0.025	-0.005	0.054	-0.003	0.01	-0.002	-0.025	-0.078	0.043	-0.012
PBK (UniProt Q96KB5)	0.012	0.026	-0.044	0.014	-0.014	0.008	-0.001	-0.007	-0.011	-0.007
NBEAL2 (UniProt Q6ZNJ1)	0.032	0.011	-0.031	0.038	0.017	-0.004	-0.032	-0.012	0.024	-0.01
NAA35 (UniProt Q5VZE5)	0.017	0.054	-0.023	0.115	0.021	0.01	-0.002	-0.026	-0.025	0.013
NPLOC4 isoform 2 (UniProt Q8TAT6)	-0.022	0.032	-0.004	0.001	-0.012	0.011	-0.016	-0.012	0.007	0.001
NOSTRIN (UniProt Q8IVI9)	-0.031	0.032	0.132	0.072	-0.008	-0.013	0.07	-0.055	-0.065	0.001
NPTN (UniProt Q9Y639)	-0.047	-0.02	-0.056	-0.421 (active)	0.008	0.048	0.17	-0.003	0.007	0.064
NIPSNAP3A (UniProt Q9UFN0)	0.008	-0.014	0.062	-0.03	0.012	0.003	0.015	-0.012	0.002	0.015
NSUN7 (UniProt Q8NE18)	-0.037	-0.271	0.019	-0.095	0.198	-0.031	-0.087	-0.026	-0.042	0.068
NUP160 (UniProt Q12769)	0.038	0.041	-0.033	-0.006	0.038	-0.012	-0.075	-0.029	0.015	-0.013
NDUFS1 isoform 2 (UniProt P28331)	-0.006	0.033	-0.045	0.025	0.027	-0.033	-0.027	-0.052	0.006	0.006
PAK4 (UniProt O96013)	0	-0.076	0.072	0.052	-0.006	-0.005	0.335	0.469	0.124	-0.044
NR2C2 isoform 2 (UniProt P49116)	0.006	0.135	-0.014	0.134	-0.012	0.064	-0.035	0.061	-0.041	-0.019
N6AMT1 (UniProt Q9Y5N5)	0.022	-0.053	-0.082	0.02	-0.097	0.013	-0.272	0.005	-0.013	-0.022
NDUFA4 (UniProt O00483)	0.038	0.092	-0.012	0.055	0.009	0.055	0.046	0.012	0.001	-0.01
NAP1L5 (UniProt Q96NT1)	-0.003	-0.023	0.017	-0.014	-0.014	0.084	-0.116	-0.057	0	-0.059
MRPL53 (UniProt Q96EL3)	-0.036	-0.103	0.042	0.014	-0.004	-0.015	-0.049	-0.07	0.096	0.026
OGFR (UniProt Q9NZT2)	0.023	0.023	0.018	-0.015	-0.012	-0.011	-0.027	-0.01	0.038	-0.012
OLA1 (UniProt Q9NTK5)	0.038	0.031	0.029	-0.02	0.02	0.007	-0.048	0.022	0.02	-0.02
OAT (UniProt P04181)	-0.006	-0.074	-0.04	0.023	0.007	-0.017	-0.038	-0.033	0.008	0.018
MYCBP (UniProt Q99417)	0.007	-0.001	0.011	0.007	0	0.019	0	0.024	0.076	0.04
MTMR6 (UniProt Q9Y217)	0.01	0.044	0.002	-0.008	-0.004	-0.009	-0.052	-0.013	0.015	-0.013
OGFOD2 (UniProt Q6N063)	0.034	-0.151	-0.093	-0.074	0.022	-0.034	0.001	0.003	0.006	-0.04
NACC1 (UniProt Q96RE7)	-0.006	0.038	0.036	-0.023	-0.004	0.01	-0.011	0.023	-0.014	0.009
NEK7 (UniProt Q8TDX7)	-0.004	0.042	-0.083	0	0.01	0.053	0.103	0.011	-0.005	0.032
PAIP2 (UniProt Q9BPZ3)	0.044	0.041	-0.016	-0.01	0.004	-0.054	-0.053	-0.044	0.022	0.017

— the supplement of paper PMC10849652
